Compounds with a hit are over-represented: about 21% of the library has one in this group of screens.
ELG1 repair inh – blocks ELG1-dependent DNA repair in HEK293T cells | HEK293T ELG1-luciferase reporter, luminescence, 16 h; DNA damage induced by 5-fluorouridine | Potency, µM (top dose mostly 46.1 µM), inactives show at the top dose activity change, negative = inhibition, actives largely listed as inhibitors | hit rate 2.3% among 330,000 | AID 504467; further: potency means the concentration at half of the fitted maximal effect; nearly all actives have a fitted effect of over 55% in size
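Step one: seed 2,000 cells per well. Step two: pin-transfer compound or DMSO alongside 5-fluorouridine. Step three: incubate 16 hr, 37 °C, 5% CO2. Step four: add ONE-Glo, wait 30 min, read luminescence.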
TDP1 cell CPT – growth inhibition of DT40 Tdp1-/-;hTDP1 cells with camptothecin (screen for TDP1 inhibitors) | chicken DT40 Tdp1-/-;hTDP1 cells + 20 nM CPT, ATP luminescence, 48 h | Potency, µM (series often up to 46.2 µM), inactives show at the top dose activity change, negative = growth inhibition, usual class: inhibitors | hit rate 12% among 420,000; further: potency means the concentration at half of the fitted maximal effect; nearly all actives have a fitted effect of over 55% in size
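Chicken DT40 Tdp1-/- cells stably complemented with human TDP1 were seeded at 400 cells/well in medium containing 20 nM camptothecin, exposed to pin-transferred compounds, and grown at 37 °C for at least 48 hr. Viability was read as ATP luminescence.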
VP16 counter – Gal4-VP16 reporter inhibition counter-screen | Drosophila S2 Gal4-VP16 UAS-luciferase, luminescence, 20 h | Potency, µM (doses to about 53.6 µM), for the others: at the top dose activity, negative = inhibition, actives largely listed as inhibitors | hit rate 3.5% among 310,000 | AID 2546;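 further: Gal4-VP16 expression switched on by copper sulfate through the metallothionein promoter; potency means the concentration at half of the fitted maximal effect; nearly all actives have a fitted effect of over 50% in size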
IL1B secr inh – blocks inflammasome-driven IL-1 beta release; AID 743279; activity change, % at 57.5 µM; hit rate 4.7% among 360,000; THP-1 LPS/ATP IL-1B secretion, AlphaLISA, 16 h; hits give low values; in the data active means activity change below about -50%; inconclusive means mostly about -30% to -49%
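Secreted IL-1B measured by AlphaLISA bead assay after 16 h compound exposure of THP-1 cells; compounds (final up to 57.5 uM) added 1 h before LPS (250 ng/mL) and ATP (1.25 mM) stimulation; lower signal means less secretion.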
RORg inh – ROR gamma (mouse) transcription inhibition | P51450 | Potency, µM (doses to about 53.6 µM), for the others: at the top dose activity change, negative = inhibition, most hits filed as inhibitors | hit rate 5.4% among 310,000 | Drosophila S2 Gal4-RORgamma UAS-luciferase reporter, 20 h; further: potency means the concentration at half of the fitted maximal effect; nearly all actives have a fitted effect of over 60% in size
Target sequence (P51450 whole entry, looked up, the tested form may be a part): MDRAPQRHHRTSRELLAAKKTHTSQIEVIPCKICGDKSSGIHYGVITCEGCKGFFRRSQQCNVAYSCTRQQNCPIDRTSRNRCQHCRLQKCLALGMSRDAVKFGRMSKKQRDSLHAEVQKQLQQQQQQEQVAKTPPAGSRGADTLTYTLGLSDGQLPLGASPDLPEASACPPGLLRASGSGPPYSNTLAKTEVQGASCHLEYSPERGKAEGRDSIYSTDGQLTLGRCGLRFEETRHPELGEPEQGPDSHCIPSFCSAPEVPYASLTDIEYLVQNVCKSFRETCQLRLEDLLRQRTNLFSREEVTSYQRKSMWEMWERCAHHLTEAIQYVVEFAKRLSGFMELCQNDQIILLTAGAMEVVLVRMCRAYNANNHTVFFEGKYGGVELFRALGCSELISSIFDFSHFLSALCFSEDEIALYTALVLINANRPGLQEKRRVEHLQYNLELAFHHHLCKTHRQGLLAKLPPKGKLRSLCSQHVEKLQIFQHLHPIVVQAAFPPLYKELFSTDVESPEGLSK
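Luciferase reporter read in Schneider cells carrying Gal4-RORγ (mouse) and UAS-Photinus luciferase; cells given compound 1 h before 700 uM copper sulfate induction, then incubated 20 h at ambient temperature.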
TDP1 cell noCPT – qHTS for Inhibitors of human tyrosyl-DNA phosphodiesterase 1 (TDP1): qHTS in cells in absence of CPT; DT40 Tdp1-/- hTDP1 cells, no CPT, ATP luminescence, 48 h; Potency, µM (titrated, usually from 46.2 µM), inactives show at the top dose activity change, negative = growth inhibition, usual class: inhibitors; hit rate 15% among 420,000; further: potency means the concentration at half of the fitted maximal effect; nearly all actives have a fitted effect of over 55% in size
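A cellular qHTS used chicken DT40 cells lacking endogenous Tdp1 but carrying stably transfected human TDP1. Compounds were applied without camptothecin, and cell growth kinetics were judged by ATP-dependent luminescence after ≥48 hr.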
An asterisk follows results filed as active; [ ] = dose if it differs, or a comment. Unless noted, the call rests on the fitted dose curve; in most records, active means well fitted curve in the direction sought with a large enough effect; inconclusive means small, poorly fitted or top-dose-only effect, or another doubt; inactive means no such curve, though single readings can be large; an effect the other way counts as inactive or inconclusive. On the % scale 0 is the no-effect control and ±100 the full control effect.

Results for CSc1ccc(C(=O)C2CCCN(C(=O)c3nonc3C)C2)cc1 (stereo unspecified) ?
ELG1 repair inh: inconclusive; TDP1 cell CPT: inconclusive; VP16 counter: 1%; IL1B secr inh: -9; RORg inh: -10%; TDP1 cell noCPT: -86%

Results for Cc1ccc(-c2cn3c(n2)sc2cc(C(=O)NC4CCCCCC4)ccc23)cc1 ?
TDP1 cell CPT: 10µM*; TDP1 cell noCPT: 16µM*

How did CCOC(=O)c1c(S(=O)(=O)N2CCCC(C(=O)Nc3cccc(CC)c3)C2)c(C)n(CC)c1C (stereo unspecified) do in these assays?
TDP1 cell CPT: 18µM*; TDP1 cell noCPT: inconclusive

How did CC(C)c1nnc(NC(=O)CCS(=O)(=O)c2ccccc2)s1 do in these assays?
ELG1 repair inh: inconclusive; TDP1 cell CPT: 16µM*; VP16 counter: -16%; IL1B secr inh: -105*; RORg inh: 10%; TDP1 cell noCPT: inconclusive

What do the screens show for `O=C(NCCc1ccccc1)c1c2c(nc3ccccc13)C(=O)N(C1CCCCC1)C2`?
TDP1 cell CPT: 12µM*; TDP1 cell noCPT: 18µM*

Results for O=C1NC(Cc2ccc(O)cc2)c2nc3cc(Cl)ccc3c(=O)n2-c2cc3ccccc3cc21 (stereo unspecified) ?
TDP1 cell CPT: -1%; IL1B secr inh: 17; TDP1 cell noCPT: -19%

What do the screens show for `O=C1NC(=O)c2cc(Br)cc3cccc1c23`?
ELG1 repair inh: 0%; TDP1 cell CPT: -2%; VP16 counter: 16%; IL1B secr inh: -4; RORg inh: 21%; TDP1 cell noCPT: -18%

What do the screens show for `COC(=O)/C(=C1/Oc2cc(C)oc(=O)c2S1)C(F)(F)F`?
ELG1 repair inh: inconclusive; TDP1 cell CPT: 2.3µM*; VP16 counter: 1.1µM*; IL1B secr inh: -102*; RORg inh: 0.71µM*; TDP1 cell noCPT: 2.1µM*

What do the screens show for `CC(C)Cc1nnc(NC(=O)CCC(=O)N2CCN(c3ccc(Cl)cc3)CC2)s1`?
ELG1 repair inh: -3%; TDP1 cell CPT: 21µM*; VP16 counter: 0%; IL1B secr inh: inconclusive; RORg inh: 25%; TDP1 cell noCPT: -17%

Results for CCN(CC)c1ccc(S(=O)(=O)N2CCOCC2)cc1NC(=O)COC(=O)c1ccco1 ?
ELG1 repair inh: -3%; TDP1 cell CPT: 3%; IL1B secr inh: -6; TDP1 cell noCPT: -24%

What do the screens show for `CCOc1ccc(CCn2c3c(c(=O)[nH]c2=O)C(NC(=O)c2cccc(F)c2)(C(F)(F)F)C(=O)N3)cc1OCC` (stereo unspecified)?
TDP1 cell CPT: 6%; TDP1 cell noCPT: 9%

What do the screens show for `Cc1ccc(-c2[nH]c(-c3ccc(C(=O)O)cc3)nc2-c2ccccc2)cc1`?
ELG1 repair inh: 14%; TDP1 cell CPT: -11%; VP16 counter: -7%; IL1B secr inh: 48; RORg inh: 27%; TDP1 cell noCPT: -18%

How did CC(SCC(=O)NC12CC3CC(CC(C3)C1)C2)C(=O)O (stereo unspecified) do in these assays?
ELG1 repair inh: -3%; TDP1 cell CPT: 0%; VP16 counter: -10%; IL1B secr inh: 51; RORg inh: -8%; TDP1 cell noCPT: 2%

What do the screens show for `CN(c1ccccc1)S(=O)(=O)c1ccc(C(=O)NCc2ccco2)cc1`?
ELG1 repair inh: 1%; TDP1 cell CPT: inconclusive; IL1B secr inh: 9; TDP1 cell noCPT: 16µM*

Results for Cc1c(C(=O)NCc2ccc(F)cc2)oc2ccc(S(=O)(=O)N3CCOCC3)cc12 ?
ELG1 repair inh: inconclusive; TDP1 cell CPT: inconclusive; VP16 counter: 13%; IL1B secr inh: -22; RORg inh: 32%; TDP1 cell noCPT: 15µM*

How did COc1ccc(CC2(CO)CCN(CC3=Cc4cc(Cl)ccc4OC3)CC2)cc1 do in these assays?
ELG1 repair inh: -4%; TDP1 cell CPT: 13µM*; VP16 counter: -3%; IL1B secr inh: -87*; RORg inh: 30%; TDP1 cell noCPT: 6.5µM*

How did O=[N+]([O-])c1ccc(NN=Cc2ccco2)nc1 do in these assays?
TDP1 cell CPT: 3%; IL1B secr inh: 31; TDP1 cell noCPT: -28%

What do the screens show for `CCc1ccc2oc(C(=O)NCc3ccc(S(N)(=O)=O)cc3)c(C)c2c1`?
ELG1 repair inh: 11%; TDP1 cell CPT: -18%; VP16 counter: 1%[10 µM]; IL1B secr inh: 22; RORg inh: -15%; TDP1 cell noCPT: -18%

How did Cc1ccc(-c2c[n+](CC(=O)Nc3ccccc3C)c3n2CCC3)cc1 do in these assays?
ELG1 repair inh: 1%; TDP1 cell CPT: inconclusive; VP16 counter: 4%; IL1B secr inh: -53*; RORg inh: 1%; TDP1 cell noCPT: inconclusive

Results for CN(C)S(=O)(=O)c1cccc(C(=O)Nc2cc(Cl)cc(Cl)c2)c1 ?
ELG1 repair inh: -2%; TDP1 cell CPT: inconclusive; VP16 counter: inconclusive; IL1B secr inh: inconclusive; RORg inh: 27%; TDP1 cell noCPT: 18µM*

How did Nc1ncnc(N)c1NC(=O)c1ccc(OCc2ccccc2)cc1 do in these assays?
TDP1 cell CPT: -4%; IL1B secr inh: 30; TDP1 cell noCPT: -23%

How did O=C(c1ccc2c(=O)n(C3CCCC3)c(=S)[nH]c2c1)N1CCCCCC1 do in these assays?
ELG1 repair inh: 1.8µM*; TDP1 cell CPT: 15µM*; VP16 counter: 1µM*; IL1B secr inh: 2; RORg inh: 1.3µM*; TDP1 cell noCPT: 13µM*

Results for CC(=O)Nc1c(Br)cc2c(c1Br)Cc1cc(Br)ccc1-2 ?
TDP1 cell CPT: -28%; IL1B secr inh: -15; TDP1 cell noCPT: 13µM*

How did CN1N/C(=C\c2ccccc2)N=C2C(=O)N(C)C(=O)N=C21 do in these assays?
TDP1 cell CPT: 1.4µM*; TDP1 cell noCPT: inconclusive

Results for COc1cccc(C(=O)Nc2nc3nc(C)c(Cc4ccccc4)c(=O)n3[nH]2)c1 ?
TDP1 cell CPT: -24%; TDP1 cell noCPT: inconclusive

How did O=C(c1ccc2c(c1)OCCO2)C1CCN(C(=O)c2ccc(F)cc2)CC1 do in these assays?
ELG1 repair inh: inconclusive; TDP1 cell CPT: inconclusive; VP16 counter: -22%; IL1B secr inh: 0; RORg inh: 30%; TDP1 cell noCPT: inconclusive

How did COCOc1ccc(-c2ncc(OC)nc2NC(=O)c2cc(C)oc2C)cc1 do in these assays?
TDP1 cell CPT: inconclusive; IL1B secr inh: -19; TDP1 cell noCPT: -24%

Assay outcomes: PubChem, National Center for Advancing Translational Sciences (NCATS)
